Consider 49 molecules from PubChem BioAssay AID2685 (National Center for Advancing Translational Sciences (NCATS), 2010).

About 2,100 (0.66%) of roughly 320,000 compounds were called active. About 53% were inconclusive and are not listed. Calls come from the whole dose curve; as a rule, active = well fitted inhibition curve with a large enough effect in the signal ratio, with a control signal flat (not every such curve was filed as active); inconclusive = small, poorly fitted or top-dose-only effect, or effect the other way, or a change in a side signal; inactive = flat fitted curve, though single readings scatter; the % refers to the signal ratio. This excerpt belongs to a sample that is enriched for actives.
Potency is the fitted concentration of half-maximal effect.

This test in a line: qHTS Assay for Lipid Storage Modulators in Drosophila S3 Cells.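 For cell number change: cells counted by Cell Tracker Red CMTPX staining in the red channel.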 For lipid storage change, negative = inhibition: % is set by controls: 0 for no effect and ±100 for the full control effect. To be noted: BODIPY lipid droplet fluorescence, 18-24 h, cells fed with added oleic acid; cell number change: measured here: cell count max response; series mostly up to 46.1 µM; lipid storage change, negative = inhibition: at the top concentration. The method in brief: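 Laser-scanning cytometry quantifies lipid droplet accumulation (500–530 nm total intensity; droplet/cell object ratio) in oleic acid-fed (400 uM added) Drosophila S3 cells treated with a concentration series. 20 uM Triacsin C defined 100% inhibition.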
As to `N#Cc1c(C(F)(F)F)cc(-c2ccc(F)cc2)nc1SCC(=O)O`, the “lipid storage change, negative = inhibition” value was 17% (inactive) and the cell number change came to 0.873%.
The matching figures for `O=S(=O)(Cc1ccccc1)Nc1ccc(S(=O)(=O)N2CCCC2)cc1`: 12.9% (inactive) and -4.32%.
Turning to `Cc1cccc(C(=O)O/N=C/c2ccc(Br)cc2)c1`, the “lipid storage change, negative = inhibition” value was -1.38% (inactive) and the cell number change was determined as 7.42%.
`CCOc1ccc(N(CC(=O)NC(C(C)C)C(C)C)S(=O)(=O)c2ccc(OC)c(OC)c2)cc1`: the “lipid storage change, negative = inhibition” value was -10.3% (inactive) and the cell number change came to 14%.
Consider `Cc1[nH]n(-c2ccccc2)c(=O)c1N=O`, for which the “lipid storage change, negative = inhibition” value is -14.1% (inactive) and the cell number change amounted to -9.61%.
As to `O=C(COC(=O)C1CCCN1C(=O)c1cccs1)Nc1ccc2c(c1)OCO2` (centres undefined), the “lipid storage change, negative = inhibition” value is 17.5% (inactive) and the cell number change was 11.1%.
On to `CCN(CC(=O)Nc1ccccc1C(F)(F)F)C(=O)c1ccc(=O)n(Cc2ccccc2)n1`, for which the “lipid storage change, negative = inhibition” value was 7.12% (inactive) and the cell number change was 22.5%.
On to `CCN(Cc1ccccc1)C(=O)COC(=O)c1cnc(C)cn1`, for which the molecule was called inactive.
Turning to `CC(C)(C)NC(=O)c1cc(-c2ccccc2)n[nH]1`, the “lipid storage change, negative = inhibition” value was 4.25% (inactive).
Consider `CCC(C)NCCOCCSc1ccc(Cl)cc1` (centres undefined), for which the “lipid storage change, negative = inhibition” value is 0.747% (inactive) and the cell number change was 14.1%.
On to `CCc1nc(SCC(=O)NCc2ccccc2)c2c(=O)n(C)c(=O)n(C)c2n1`, for which the call was inactive.
In the case of `COc1ccc(CCNC(=O)CNC(=O)c2ccccc2Br)cc1OC`, the “lipid storage change, negative = inhibition” value was -67.8% (inactive) and the cell number change came out at 19.2%.
For `O=C(NNc1nc2c(F)cccc2s1)c1cc(=O)c2ccccc2o1`, the “lipid storage change, negative = inhibition” value is -15% (inactive) and the cell number change was -1.04%.
On to `CN(C)c1ccc(C#Cc2ccc3cc(CCO)oc(=O)c3c2)cc1`, for which the “lipid storage change, negative = inhibition” value is -0.121% (inactive) and the cell number change was 24%.
Consider `CN(Cc1c(F)cccc1Cl)C(=O)c1cc2ccccc2o1`, for which the “lipid storage change, negative = inhibition” value is 4.71% (inactive).
`COc1ccccc1C(=O)Nc1ccc(C(=O)N2CCCCC2)cc1`: the “lipid storage change, negative = inhibition” value was -8.52% (inactive) and the cell number change was -10.6%.
The matching figures for `CCN1CCc2c(sc(NC(=S)NC(=O)c3ccc(Cl)cc3)c2C(N)=O)C1`: -5.13% (inactive) and 6.82%.
In the case of `COc1cc(C2NC(=O)NC(C)=C2C(C)=O)cc(OC)c1OC` (centres undefined), the “lipid storage change, negative = inhibition” value is 11.4% (inactive) and the cell number change is 0.318%.
Regarding `COc1ccc(N(C(=O)CNC(=O)c2cccs2)C(C(=O)NCC2CCCO2)c2ccccc2)c(OC)c1` (centres undefined), the “lipid storage change, negative = inhibition” value is 22.3% (inactive) and the cell number change was 5.71%.
Take `O=C(Nc1ccc2nc3n(c(=O)c2c1)CCCCC3)c1ccccn1`: the “lipid storage change, negative = inhibition” value was 7.43% (inactive) and the cell number change is -14.9%.
The matching figures for `Cc1ccccc1CNC(=O)CCC(=O)N1CCOc2ccc(Cl)cc21`: 6.67% (inactive) and 5.19%.
Turning to `COc1cccc(CNC(=O)CCC(=O)N2Cc3cccc(OC)c3Oc3ncccc32)c1OC`, the “lipid storage change, negative = inhibition” value is -20.7% (inactive).
In the case of `Cn1ncc(Br)c1C(=O)Nc1ccc(F)cc1F`, the “lipid storage change, negative = inhibition” value was 7.86% (inactive) and the cell number change came out at 0.403%.
Take `COc1ccc(CCN(Cc2ccc(C(C)C)cc2)S(=O)(=O)c2ccc(S(=O)(=O)N(C)C)cc2)cc1OC`: the “lipid storage change, negative = inhibition” value is 0.0067% (inactive) and the cell number change was -3.06%.
With `Cc1c(CCOC(=O)CC23CC4CC(CC(C)(C4)C2)C3)sc[n+]1CC(=O)c1ccccc1`, the “lipid storage change, negative = inhibition” value was -14.6% (inactive) and the cell number change was -7.33%.
`CCN(CC)CCCNC(=O)c1[nH]c(C)c(C(=O)NC2CCCCC2)c1C`: the Potency was 25.9 µM (active) and the cell number change came out at -5.4%.
Take `COc1ccc(C(C)=O)cc1COC(=O)c1cc(=O)c2ccccc2o1`: the Potency was 18.4 µM (active) and the cell number change is 5.13%.
As to `COC(=O)c1ccc(-n2c(C)nc(=O)c(-c3ccccc3)c2C)cc1`, the “lipid storage change, negative = inhibition” value was 11.3% (inactive) and the cell number change was 0.97%.
For `CC1CCCCC1NC(=O)c1ccc(S(=O)(=O)NCC2CCCO2)cc1` (centres undefined), the “lipid storage change, negative = inhibition” value is -16% (inactive) and the cell number change was 3.19%.
Turning to `O=C(NCC(c1ccccc1Cl)N1CCCC1)C1CCN(C(=O)Nc2ccccc2)CC1` (centres undefined), the Potency was 6.51 µM (active) and the cell number change worked out at -29.1%.
On to `O=c1c(Cl)c(NCc2ccccc2Cl)cnn1C12CC3CC(CC(C3)C1)C2`, for which the Potency is 13 µM (active) and the cell number change was determined as -8.24%.
The matching figures for `Nc1c(Cl)c(Cl)nc(C(=O)OCC(=O)NC2CCCCC2)c1Cl`: 9.2 µM (active) and -8.54%.
With `CCCCCN(C(=O)CCC(=O)OC(C)C(=O)NCc1ccccc1)c1c(N)n(CCCC)c(=O)[nH]c1=O` (centres undefined), the cell number change was found to be -30.3% and the lipid storage change, negative = inhibition is 4.2% [at 0.0737 µM] (inactive).
Regarding `CC(=O)c1ccccc1C(=O)N1CCCC(CNC(=O)c2ccccc2Cl)C1` (centres undefined), the result was inactive.
On to `CC[C@@H]1CC=C[C@H]2[C@H]1C(=O)N(Cc1ccccc1)[C@H]2c1ccc2ccccc2c1`, for which the outcome was inactive.
For the molecule `CCOc1cc(/C=C2\COc3ccccc3C2=O)ccc1OCC(=O)N(C)C`, the call was inactive and the cell number change is -5.65%.
On to `Cc1ccc(Nc2nc(N)nc(CN3CCN(C)CC3)n2)cc1C`, for which the “lipid storage change, negative = inhibition” value is 2.99% (inactive) and the cell number change was determined as 7.98%.
Consider `CCCS(=O)(=O)N1CCN(C(=O)c2cccnc2)CC1`, for which the call was inactive.
Consider `Cc1ccc(C(=O)Nc2nc(-c3ccccn3)cs2)s1`, for which the Potency was 2.06 µM (active) and the cell number change was -8.64%.
For the molecule `CCC(CC)C(=O)NCCc1ccc(F)cc1`, the Potency was 25.9 µM (active) and the cell number change amounted to 0.621%.
Regarding `COc1ccccc1N1CCN(CC(C)N(C(=O)C2CCCCC2)c2ccccn2)CC1` (centres undefined), the “lipid storage change, negative = inhibition” value is 12.2% (inactive) and the cell number change came out at 9.42%.
Turning to `CC(C)(C)C(=O)N1CCN(c2ccc(NC(=O)c3ccc4c(c3)OCCO4)cc2)CC1`, the Potency is 16.4 µM (active) and the cell number change amounted to -3.48%.
On to `O=C(NCc1ccccc1)c1cc(-c2cccc(O)c2)on1`, for which the “lipid storage change, negative = inhibition” value was 10.5% (inactive) and the cell number change is 9.36%.
Take `COCC(=O)Nc1nnc(COc2ccc(Cl)cc2)s1`: the “lipid storage change, negative = inhibition” value was 1.56% (inactive) and the cell number change came to -17.4%.
Turning to `Cc1ccc(C(=O)OCC(=O)Nc2ccc3c(c2)OCO3)cc1S(=O)(=O)N1CCOCC1`, the “lipid storage change, negative = inhibition” value is 12.5% (inactive) and the cell number change stood at -2.32%.
Regarding `Fc1ccc(-c2csc(-c3cccnc3)n2)cc1F`, the “lipid storage change, negative = inhibition” value is 14.8% (inactive).
Take `CCOC(=O)C1CCCN(C(=O)c2ccc3nc(-c4cccc(OC)c4)oc3c2)C1` (centres undefined): the “lipid storage change, negative = inhibition” value is -19.1% (inactive) and the cell number change was 6.9%.
Consider `CC(C)(C)n1nc2c(c1NC(=O)c1ccc(Br)o1)CS(=O)C2` (centres undefined), for which the “lipid storage change, negative = inhibition” value was -2.21% (inactive) and the cell number change was 12.2%.
Consider `COc1ccc(C(=O)NCCc2cnc[nH]2)cc1OC`, for which the “lipid storage change, negative = inhibition” value is 19.2% (inactive) and the cell number change is -11.3%.
